In PubChem BioAssay AID1159554 (Broad Institute, 2015) one finds activity change data, which are given here for 67 compounds.

Screen size: about 94,000 compounds; about 2,100 (2.2%) were called active. No stated cut-off is given here; in the data, active means activity change below about -80%; inconclusive means no clear call, values can overlap the other calls; inactive means above that. The full list was thinned out, with actives kept by preference.

A short description of the experiment: P. falciparum Dd2 growth inhibitors, primary screen, SYBR Green fluorescence, single dose replicates (AID 1159554). The following applies: 72 h, at 10 µM, active compounds read low.
In the case of `O=C(N[C@@H]1C=C[C@H](CC(=O)N2CCOCC2)O[C@H]1CO)c1ccccn1`, the activity change is 34% (inactive).

Take `CC(C)NC(=O)N1[C@@H]2CN(C(=O)Nc3ccc(F)cc3)c3ccccc3[C@@H]2[C@@H]1CO`: the activity change was 18.6% (inactive).

As for `C[C@@H]1CN([C@@H](C)CO)S(=O)(=O)c2ccc(C#Cc3ccccc3)cc2O[C@@H]1CN(C)C(=O)Nc1ccccc1`, the activity change was -58.2% (inactive).

For `C[C@H](CO)N1C[C@H](C)[C@H](CN(C)CC2CCCCC2)Oc2ccc(NC(=O)CCCCCC(=O)Nc3ccccc3N)cc2CC1=O`, the activity change is -32.3% (inactive).

In the case of `C[C@@H]1CN([C@@H](C)CO)C(=O)c2cccc(NS(=O)(=O)c3cccs3)c2O[C@@H]1CN(C)CC1CC1`, the activity change was 18.4% (inactive).

Turning to `CN1c2ccc(C#Cc3ccccc3F)cc2[C@@H]2[C@@H](CCN2C(=O)Cc2cccnc2)[C@H]1CO`, the activity change was -26.2% (inactive).

In the case of `C[C@@H]1CN([C@@H](C)CO)C(=O)Cc2cc(NC(=O)CCCN(C)C)ccc2O[C@@H]1CN(C)Cc1ccc(-c2ccccc2)cc1`, the activity change is -71.2% (inactive).

Regarding `COc1ccc(-c2ccc([C@@H]3[C@H](CN(C)S(C)(=O)=O)N[C@@H]3CO)cc2)cc1`, the activity change is -61.4% (inactive).

For `O=C(CC1CC1)N1CC[C@@H]2[C@@H](CO)Nc3ccc(-c4ccccc4)cc3[C@@H]21`, the activity change is 4.83% (inactive).

With `CC(C)C#Cc1ccc2c(c1)O[C@@H](CN(C)C(=O)C1CC1)[C@H](C)CN([C@H](C)CO)S2(=O)=O`, the activity change was -27.6% (inactive).

With `C[C@@H]1CCCCO[C@@H](CN(C)S(=O)(=O)c2ccc(Cl)cc2)[C@H](C)CN([C@@H](C)CO)C(=O)c2cc(NC(=O)Cc3ccccc3)ccc2O1`, the activity change was -69% (inactive).

For `COC(=O)C[C@H]1CC[C@@H]2[C@@H](COc3ccc(NC(=O)Nc4ccc(Cl)cc4)cc3C(=O)N2C)O1`, the activity change was 9.95% (inactive).

For the compound `CNC[C@@H]1Oc2cc(C#Cc3ccc(F)cc3)ccc2S(=O)(=O)N([C@@H](C)CO)C[C@H]1C`, the activity change was -62.7% (inactive).

Take `C[C@H](CO)N1C[C@H](C)[C@@H](CN(C)C(=O)C2CC2)Oc2cc(C#CC3CC3)ccc2S1(=O)=O`: the activity change was -9.49% (inactive).

On to `C/C=C/c1ccccc1[C@H]1[C@@H](C#N)N(C(=O)Cc2ccccn2)[C@@H]1CO`, for which the activity change was 1.87% (inactive).

With `O=C1CN(Cc2ccc(F)cc2)C[C@H]2[C@@H](c3ccc(Br)cc3)[C@H](CO)N12`, the activity change was -35.6% (inactive).

With `C[C@@H]1CN([C@H](C)CO)C(=O)c2cc(NC(=O)Nc3ccc(F)cc3)ccc2O[C@@H](C)CCCCO[C@@H]1CN(C)CC1CCCCC1`, the activity change is -82.5% (active).

Consider `CC(C)NC(=O)N(C)C[C@@H]1OCc2ccccc2-c2c(n(C)c3ccccc23)C(=O)N([C@@H](C)CO)C[C@H]1C`, for which the activity change was 16% (inactive).

For the compound `CO[C@H]1CN(C)C(=O)c2cc(NC(=O)Nc3ccc4c(c3)OCO4)ccc2OC[C@@H](C)NC[C@@H]1C`, the activity change is -43.8% (inactive).

On to `C[C@H](CO)N1C[C@H](C)[C@@H](CN(C)Cc2ccc(C(=O)Nc3ccccc3N)cc2)Oc2c(NC(=O)c3ccc(-c4nccs4)cc3)cccc2C1=O`, for which the activity change was -90% (active).

`COc1ccc(C#Cc2cnc3c(c2)C(=O)N([C@H](C)CO)C[C@@H](C)[C@@H](CN(C)C(=O)CN(C)C)O3)cc1`: the activity change is -58.5% (inactive).

As for `Cc1ccc(-c2ccc3c(c2)O[C@@H](CN(C)C(=O)NC(C)C)[C@@H](C)CN([C@H](C)CO)S3(=O)=O)cc1`, the activity change is -34.3% (inactive).

In the case of `CCCN(C)C[C@@H]1OCCCC[C@@H](C)Oc2ccc(NC(=O)Nc3ccc(C(F)(F)F)cc3)cc2C(=O)N([C@H](C)CO)C[C@H]1C`, the activity change was -75.7% (inactive).

As for `COCC#Cc1ccc([C@@H]2[C@@H](CO)N3C(=O)CN(C(=O)C4CCCC4)C[C@@H]23)cc1`, the activity change is -28.5% (inactive).

In the case of `C[C@H](CO)N1C[C@H](C)[C@H](CN(C)S(C)(=O)=O)Oc2c(NC(=O)c3ccc(-c4nccs4)cc3)cccc2C1=O`, the activity change was -3.36% (inactive).

Consider `COCC(=O)Nc1ccc2c(c1)OC[C@H](C)N(C(=O)Cc1ccccn1)C[C@H](C)[C@@H](OC)CN(C)C2=O`, for which the activity change is 41.2% (inactive).

On to `COc1ccc2c3c(n(C)c2c1)[C@H](CO)N(Cc1ccccc1F)CC31CN(C(=O)C2CCC2)C1`, for which the activity change was -14.5% (inactive).

With `C[C@@H]1CN([C@@H](C)CO)C(=O)c2cc(NS(=O)(=O)c3ccccc3)ccc2O[C@@H]1CN(C)Cc1ccc(C(=O)Nc2ccccc2N)cc1`, the activity change is -83.2% (active).

Regarding `Cc1noc(C)c1NC(=O)N(C)C[C@@H]1Oc2c(NC(=O)CCCCCC(=O)Nc3ccccc3N)cccc2C(=O)N([C@H](C)CO)C[C@@H]1C`, the activity change was 20.3% (inactive).

Regarding `Cc1ccccc1S(=O)(=O)NCC[C@@H]1CC[C@H](NC(=O)C2CCCCC2)[C@@H](CO)O1`, the activity change is 7.15% (inactive).

Regarding `C[C@@H]1CN([C@@H](C)CO)C(=O)c2cccc(NC(=O)Nc3ccccc3)c2O[C@H]1CN(C)Cc1ccccc1`, the activity change is -14.5% (inactive).

Turning to `C[C@@H]1CN([C@@H](C)CO)S(=O)(=O)c2ccc(C#Cc3ccncc3)cc2O[C@@H]1CN(C)S(=O)(=O)c1ccccc1`, the activity change was -55.9% (inactive).

Regarding `C[C@@H]1CN([C@@H](C)CO)C(=O)c2cccc(NS(=O)(=O)c3cccs3)c2O[C@H]1CN(C)Cc1ccncc1`, the activity change is 28.4% (inactive).

Turning to `CCCNC(=O)N1CC2(CN(C(=O)C3CCCCC3)C2)c2c([nH]c3cc(OC)ccc23)[C@@H]1CO`, the activity change is -5.82% (inactive).

In the case of `O=C(C[C@H]1CC[C@H]2[C@@H](COC[C@@H](O)CN2CC2CCOCC2)O1)NCc1ccc(Cl)cc1`, the activity change was -4.66% (inactive).

As for `COc1ccc(NC(=O)Nc2ccc3c(c2)C(=O)N([C@H](C)CO)C[C@@H](C)[C@H](CN(C)Cc2ccc(Cl)c(Cl)c2)OCCCC[C@@H](C)O3)cc1`, the activity change was -83.8% (active).

As to `C[C@@H]1CN([C@H](C)CO)C(=O)c2cc(-c3ccccc3)cnc2O[C@H]1CN(C)C(=O)NC1CCCC1`, the activity change is -13% (inactive).

Regarding `COCC(=O)Nc1ccc2c(c1)C(=O)N(C)[C@@H]1CC[C@@H](CC(=O)NCc3cccc(F)c3)O[C@@H]1CO2`, the activity change was 5.24% (inactive).

Regarding `O=C(Nc1cccc(Cl)c1)N[C@@H]1CC[C@@H](CCNC(=O)C2CCOCC2)O[C@@H]1CO`, the activity change was -0.665% (inactive).

Turning to `C[C@@H]1CCCCO[C@H](CN(C)C(=O)Nc2cccc3ccccc23)[C@@H](C)CN([C@H](C)CO)C(=O)c2cc(NC(=O)Nc3ccc4c(c3)OCO4)ccc2O1`, the activity change was -49.2% (inactive).

For the compound `C[C@H]1CN([C@@H](C)CO)C(=O)c2cccc(NS(=O)(=O)c3cccs3)c2O[C@H]1CN(C)Cc1ccc(C(=O)Nc2ccccc2N)cc1`, the activity change is -87.1% (active).

With `CCS(=O)(=O)N1CC2(CN(C(=O)c3ccc(F)cc3)[C@H](CO)c3c2c2ccc(OC)cc2n3C)C1`, the activity change is -2.54% (inactive).

Consider `N#C[C@@H]1[C@H](c2ccccc2C2=CCCCC2)[C@@H](CO)N1S(=O)(=O)c1cccc(F)c1`, for which the activity change is -43.9% (inactive).

On to `COCC(=O)N1CCC2(CC1)CN(Cc1ccccc1Cl)[C@H](CO)c1c2c2ccc(OC)cc2n1C`, for which the activity change is -60.4% (inactive).

Regarding `CN(C)CC#Cc1ccc([C@@H]2[C@H](CO)N3CCCCN(C(=O)NC4CCCC4)C[C@@H]23)cc1`, the activity change was 2.92% (inactive).

On to `C[C@@H](C(=O)N(C)C[C@H]1OCc2ccccc2-c2c(n(C)c3ccccc23)C(=O)N([C@@H](C)CO)C[C@@H]1C)c1ccccc1`, for which the activity change is -70% (inactive).

Consider `C[C@@H]1CCCCO[C@@H](CN(C)S(=O)(=O)c2cn(C)cn2)[C@H](C)CN([C@H](C)CO)C(=O)c2cc(NS(=O)(=O)c3ccc(Cl)cc3)ccc2O1`, for which the activity change was -31.8% (inactive).

Regarding `COc1ccc2c3c([nH]c2c1)[C@@H](CO)N(C(C)=O)CC31CCN(Cc2ccccc2Cl)CC1`, the activity change is -38.2% (inactive).

As for `C[C@H]1CN([C@@H](C)CO)C(=O)c2cc(/C=C/c3ccccc3)cnc2O[C@@H]1CN(C)C(=O)NC1CCCCC1`, the activity change is -82.8% (active).

`C[C@H](CO)N1C[C@H](C)[C@H](CN(C)C(=O)C2CCCCC2)Oc2ncc(C#Cc3cccc(F)c3)cc2C1=O`: the activity change is -86.4% (active).

In the case of `COc1ccc2c3c([nH]c2c1)[C@@H](CO)N(C(=O)c1ccc(F)cc1)CC31CCN(C(=O)Nc2ccc(F)cc2)CC1`, the activity change was -75.4% (inactive).

For `C[C@H]1CN([C@@H](C)CO)C(=O)c2cccc(NC(=O)c3cnccn3)c2O[C@@H]1CN(C)Cc1ccc(Oc2ccccc2)cc1`, the activity change was -3.4% (inactive).

For `C[C@@H]1CN([C@@H](C)CO)C(=O)Cc2cc(NC(=O)C3CCCCC3)ccc2O[C@@H]1CN(C)Cc1ccc(C(=O)Nc2ccccc2N)cc1`, the activity change was -83.7% (active).

`CNC(=O)C[C@@H]1CC[C@@H]2[C@H](COC[C@@H](O)CN2S(=O)(=O)c2ccccc2Cl)O1`: the activity change is 24.5% (inactive).

With `CCC(=O)Nc1ccc2c(c1)C(=O)N(C)C[C@@H](OC)[C@@H](C)CN(Cc1ccccc1F)[C@H](C)CO2`, the activity change is -23.2% (inactive).

On to `C[C@H]1CN([C@@H](C)CO)C(=O)c2cccc(NC(=O)Nc3ccccc3)c2O[C@H]1CN(C)Cc1ccc(Oc2ccccc2)cc1`, for which the activity change was -12% (inactive).

As for `CNC[C@@H]1OCCCC[C@H](C)Oc2ccc(NC(=O)Nc3ccccc3)cc2C(=O)N([C@H](C)CO)C[C@H]1C`, the activity change is 31% (inactive).

Regarding `COc1ccc2c3c([nH]c2c1)[C@H](CO)N(Cc1ccc(F)cc1)CC31CCN(Cc2ccccn2)CC1`, the activity change is -89.5% (active).

As to `CCC(=O)N1C[C@@H](C)[C@H](OC)CN(C)C(=O)c2ccc(NC(=O)C3CCOCC3)cc2OC[C@@H]1C`, the activity change is -9.88% (inactive).

As to `CCCN1C[C@H](C)[C@H](OC)CN(C)C(=O)c2cc(NC(=O)NC3CCCC3)ccc2OC[C@H]1C`, the activity change is 20% (inactive).

On to `Cc1ccc(S(=O)(=O)N(C)C[C@H]2OCCCC[C@H](C)Oc3ccc(NC(=O)Cc4ccccc4)cc3C(=O)N([C@@H](C)CO)C[C@@H]2C)cc1`, for which the activity change was -81.9% (active).

Turning to `Cc1noc(C)c1NC(=O)Nc1ccc2c(c1)CC(=O)N([C@H](C)CO)C[C@@H](C)[C@@H](CN(C)Cc1ccncc1)O2`, the activity change is 3.85% (inactive).

Turning to `COc1ccc2c3c([nH]c2c1)[C@H](CO)N(Cc1nccs1)CC31CCN(Cc2ccncc2)CC1`, the activity change is -85.5% (active).

Consider `COc1ccc(NC(=O)Nc2ccc3c(c2)C(=O)N([C@@H](C)CO)C[C@H](C)[C@@H](CN(C)C(=O)Nc2cccc4ccccc24)OCCCC[C@@H](C)O3)cc1`, for which the activity change is -66% (inactive).

For `Cc1ccccc1S(=O)(=O)N1CC(=O)N2[C@H](CO)[C@H](c3ccc(C#CCN(C)C)cc3)[C@H]2C1`, the activity change is -1.17% (inactive).

In the case of `CCC(=O)N1CC2(CN(Cc3cccnc3)C2)c2c(n(C)c3cc(OC)ccc23)[C@@H]1CO`, the activity change was -20.9% (inactive).

Consider `CO[C@H]1CN(C)C(=O)c2ccc(NC(=O)C3CC3)cc2OC[C@H](C)N(Cc2ccncc2)C[C@@H]1C`, for which the activity change was -31.5% (inactive).
